Results on 64 compounds are retold here after PubChem BioAssay AID485364 (National Center for Advancing Translational Sciences (NCATS), 2010).

The campaign covered roughly 360,000 compounds. About 11,000 (3.1%) were called active. Inconclusive results (about 4%) are left out. What follows is part of a selection rich in actives, with near analogues and random picks from the rest. A number with no mark means an inactive call. Calls follow the shape of the dose curve; as a rule, active = well fitted inhibition curve with a large enough effect; inconclusive = small, poorly fitted or top-dose-only effect; inactive = no such curve, though single readings can be large or run the other way.
% is scaled to controls: 0 for no effect and ±100 for the full control effect; potency is read from the fitted curve at half-maximal effect.

The target of this experiment is Schistosoma mansoni thioredoxin glutathione reductase (TGR) (UniProt Q962Y6). Put plainly: qHTS Assay for the Inhibitors of Schistosoma Mansoni Peroxiredoxins. Also: nearly all actives have a fitted effect of over 60% in size. The settings on record: purified TGR, DTNB reduction, TNB absorbance 405 nm; series mostly up to 114 µM; activity change, negative = inhibition: at the top concentration. The method in brief: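 TGR 20 nM + NADPH 100 uM (dispensed conc.), cpd preinc 15 min RT; start with NADPH (500 uM addition) then DTNB (15 mM addition). Kinetic TNB absorbance, 405 nm filter. Four-parameter Hill fit across titration.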
Background: In qHTS, concentration-response curves come from the screen itself.
On to `CCOC(=O)c1ccc(NC(=O)Cn2c(=O)cc(C)c3c(C)nn(-c4cccc(F)c4)c32)cc1`, for which the “activity change, negative = inhibition” value is 17.8%.

For the compound `COCc1cc(C(C)=O)ccc1OC`, the “activity change, negative = inhibition” value is -22.1%. With `O=C(N/N=C/c1ccco1)c1csc2c1CCCC2`, the Potency was 44.7 µM (active).

For `O=C(COC(=O)Cn1cnc2ccccc2c1=O)NCc1ccccc1Cl`, the “activity change, negative = inhibition” value is 2.84%.

Consider `Cc1oc2c(c1C(=O)Nc1ccc(F)c(F)c1)C1=NCCN1C=N2`, for which the “activity change, negative = inhibition” value is -3.92%. On to `Cc1cc(NC(=O)CSc2nnnn2-c2ccc(F)cc2)no1`, for which the “activity change, negative = inhibition” value was 7.99%. As for `Cc1ccc(C(=O)NC(=S)NCc2cccnc2)cc1`, the “activity change, negative = inhibition” value was -28.6%. On the same count and under the same terms, then `Cc1ccc(Cl)cc1N1CCN(C(=O)c2cnc3c(-c4ccc(F)cc4)c(C)nn3c2C)CC1`, with -1.63%; and `N#CCCN1CCN(S(=O)(=O)c2ccc(S(=O)(=O)N3CCCC3)cc2)CC1`, with 5.99%; and `Cc1ccc(C)c(N2CCN(C(=O)CCc3c(C)nc4c(c3C)c(=O)n(C)c(=O)n4C)CC2)c1`, with 0.107%. As for `CCc1c(C)sc(NC(=O)C2c3ccccc3Oc3ccccc32)c1C(=O)OC(C)C`, the “activity change, negative = inhibition” value was 1.16%.

On to `O=C(CNS(=O)(=O)c1cccs1)N1CCN(c2ccccc2Cl)CC1`, for which the “activity change, negative = inhibition” value was -8.44%. For the compound `Cc1nnc2n1N=C(c1ccccc1)CS2`, the Potency was 39.8 µM (active). As to `Clc1cccc(-c2nc3nc4ccccc4nc3n2Cc2ccco2)c1`, the Potency is 17.8 µM (active). Turning to `Cc1ccc(-c2nc(CS(=O)CC(=O)NC3CCCC3)c(C)o2)cc1` (centres undefined), the Potency is 22.4 µM (active). As to `CN(C)S(=O)(=O)c1ccc(N/C=C(\[N+](=O)[O-])S(=O)(=O)c2ccccc2)cc1`, the Potency was 14.1 µM (active). For `CCOc1ccc(-c2nonc2NC(=O)c2oc3ccc(CC)cc3c2C)cc1`, the “activity change, negative = inhibition” value is -2.35%. Regarding `CC(C)C1C2=C(CC(C)(C)CC2=O)ON1c1ccccc1` (centres undefined), the Potency is 28.2 µM (active). As to `COc1ccc(Cl)cc1NC(=O)c1sc2nc3c(cc2c1N)CN(C)CC3`, the “activity change, negative = inhibition” value was 0.374%. Still for that read-out and setting: to `Cc1cccn2c(=O)c(C=O)c(Nc3ccc(S(N)(=O)=O)cc3)nc12` belongs 1.12%; to `O=C(CSc1nnc(CNC(=O)c2ccccc2)n1-c1ccc(F)cc1)Nc1ccccc1F`, -11.6%. On the same count and under the same terms, then `O=C1C2C3C=CC(C4CC34)C2C(=O)N1/N=C/c1ccc(-c2ccccc2[N+](=O)[O-])o1` (centres undefined), with -5.26%. On the same count and under the same terms, to `O=C(Nc1cccc2cccnc12)c1cccc2c(Br)cccc12` belongs -2.45%. For `CCc1ccc(CN(C)C(=O)CCc2nnc(-c3ccc(-c4ccccc4)cc3)o2)nc1`, the Potency was 35.5 µM (active). For the compound `CN1c2ccc(C=O)c3c(C=O)ccc(c23)N(C)C1(C)C`, the Potency is 35.5 µM (active). On to `COC(C(=O)NCc1ccccc1C)c1ccccc1` (centres undefined), for which the “activity change, negative = inhibition” value was -0.709%. On the same count and under the same terms, then `CCN1C(=O)[C@H]2[C@@H](c3ccc(SC4CCCCC4)c(OC)c3)N[C@@](Cc3ccccc3)(C(=O)OC)[C@H]2C1=O`, with -11.9%; and `Cc1c(Cl)cccc1NC(=O)C1CCCN(c2ncnc3onc(C)c23)C1` (centres undefined), with 4.36%. Regarding `CCOC(=O)C(=O)Nc1nc(-c2ccccc2)c(CC)s1`, the “activity change, negative = inhibition” value is 2.86%.

For the compound `Cc1cc(NC(=O)c2cccc(Cl)c2)ccc1-c1cc2ccccc2oc1=O`, the “activity change, negative = inhibition” value was 8.29%. Still for that read-out and setting: to `CSCC(NS(=O)(=O)c1ccc(C)cc1)C(=O)O` (centres undefined) belongs 1.42%; to `CCOC(=O)c1c(SCC(=O)Nc2cccc(C)c2C)nc(=O)[nH]c1C`, 18.3%.

Consider `CCc1ccc(CNC(=O)c2cc3cc4ccc(OC)cc4nc3o2)cc1`, for which the “activity change, negative = inhibition” value is 15%. `COc1ccc(S(=O)(=O)n2nc(C)c(S(=O)(=O)N3CCCCCC3)c2C)cc1`: the “activity change, negative = inhibition” value is 0.8%. Still for that read-out and setting: to `COc1cccc(CNC(=O)C2CCN(S(=O)(=O)c3ccc4c(ccn4C)c3)CC2)c1` belongs -1.19%; to `CC(C)OC(=O)CN1CCN(c2ccc(Cl)cc2)CC1`, -6.1%. Still for that read-out and setting: then `Cc1cc(C(=O)COC(=O)CNC(=O)c2ccc(F)cc2)c(C)n1Cc1ccco1`, with -4.25%; and `CCOCCCNC(=O)c1c(NC(=O)Cc2coc3c(C)c(C)ccc23)sc2c1CCC2`, with -12.2%.

`CCOc1ccc(-c2nc(C)sc2CC(=O)O)cc1`: the “activity change, negative = inhibition” value is -9.36%. Still for that read-out and setting: then `Cc1ccc(-c2cn3c(n2)sc2cc(C(=O)NCc4cccs4)ccc23)c(C)c1`, with 6.11%; and `COc1ccc(NC(=O)CSc2nccn2C2CCCC2)cc1OC`, with -4.83%.

`CCOC(=O)N1CCN(CC(=O)n2c(C)c(C)c3ccccc32)CC1`: the “activity change, negative = inhibition” value is -20.4%. Regarding `CC(C)c1ccc(OCC(=O)N(Cc2ccc(N(C)C)cc2)C2CCS(=O)(=O)C2)cc1` (centres undefined), the “activity change, negative = inhibition” value is 1.54%. As to `Cc1ccc(NC(=O)CSc2nc3c([nH]c4ccccc43)c(=O)n2-c2ccccc2)c(C)c1`, the “activity change, negative = inhibition” value is -3.56%.

Consider `CCOc1ccc(/C=C(\C#N)c2nc3ccccc3c(=O)[nH]2)cc1OC`, for which the “activity change, negative = inhibition” value was 1.74%. Take `CN(C(=O)CSc1nc2ccc(NC(=O)COc3ccccc3)cc2s1)c1ccccc1`: the “activity change, negative = inhibition” value was 0.0897%. Regarding `Cc1c2cnn(CC(=O)NCc3ccccn3)c(=O)c2c(C)n1Cc1ccc(Cl)cc1`, the Potency is 44.7 µM (active). For `CCOc1ccc(CCNC(=O)c2c(C)oc3ncn(C)c(=O)c23)cc1`, the “activity change, negative = inhibition” value is 0.186%. The same measure, in the same setting: then `Cc1cccnc1NC(=O)CSc1nnc(COc2ccc(C(C)C)cc2)n1C`, with 16.3%. Regarding `Cc1ccc2c(c1)=C/C(=C\c1c(O)[nH]c(=O)[nH]c1=O)C(=O)N=2`, the Potency was 14.1 µM (active). As for `Cc1ccc(S(=O)(=O)N2CCN(S(=O)(=O)N3CCOCC3)CC2)cc1`, the “activity change, negative = inhibition” value is 0.025%. `CC1=C(C(=O)Nc2ccc(Cl)cc2)C(c2ccco2)NC(=O)N1` (centres undefined): the “activity change, negative = inhibition” value is 3.63%. The same measure, in the same setting: to `Cc1cc(NC(=O)COn2nnc3ccccc32)no1` belongs 0.17%; to `CCOC(=O)N1CCc2c(sc3c2c(=O)n(-c2ccc(CC)cc2)c(=O)n3C)C1`, 4.2%. The same measure, in the same setting: then `CCS(=O)(=O)Nc1ccc(C2=NN(C(C)=O)C(c3cccs3)C2)cc1` (centres undefined), with 4.07%. The same measure, in the same setting: to `CCCCSc1ncnc2c1sc1nc(N3CCOCC3)c3c(c12)CCCC3` belongs 5.26%; to `CCc1ccccc1NC(=O)c1ccc(F)c(S(=O)(=O)NC2CCCCCC2)c1`, 46.2%; to `Cc1ccc(C2=NN(C(=O)COc3ncnc4ccccc34)C(c3ccco3)C2)cc1` (centres undefined), -12.3%. Take `CSc1ccc(NC(=O)Cn2nnnc2-c2ccccc2F)cc1`: the “activity change, negative = inhibition” value is 3.69%. Regarding `Cc1cc(C(=O)NC2CCCc3c2cnn3-c2cccc(C)c2C)c(C)o1` (centres undefined), the Potency was 35.5 µM (active).

In the case of `COc1ccccc1NC(=O)Cn1cnc2ccc(S(=O)(=O)N3CCC(C)CC3)cc2c1=O`, the “activity change, negative = inhibition” value is -3.41%. With `CCSc1nc(C)c(CCOc2cccc(C)c2)c(=O)[nH]1`, the “activity change, negative = inhibition” value is -7.91%. On the same count and under the same terms, to `CCN(CC)CCNC(=O)c1cc2c(=O)oc3ccc(C)cc3c2s1` belongs 11.6%. For the compound `Cc1cc(C)c(NC(=O)CN2C(=O)c3cccnc3Oc3ccc(Cl)cc32)c(C)c1`, the “activity change, negative = inhibition” value was 1.99%.
